From PubChem BioAssay AID2517 (National Center for Advancing Translational Sciences (NCATS), 2010)
Values joined by “and” are separate entries in the source; they are usually repeats but may differ in a detail not shown here. Equal entries are not always repeated. About 1,200 (0.34%) of roughly 350,000 compounds were called active. A call without a number means that no potency is given here. Roughly 3% stayed inconclusive and do not appear here. The call rests on the fitted dose curve; in most records, active means well fitted inhibition curve with a large enough effect; inconclusive means small, poorly fitted or top-dose-only effect; inactive means no such curve, though single readings can be large or run the other way. The full list was thinned out, with actives kept by preference. Some structures have more than one record in an assay (separate samples or runs), and their calls can disagree.

biological target: DNA repair nuclease/redox regulator APEX1 (Homo sapiens) (UniProt P27695); assay: qHTS Assay for Inhibitors of the Human Apurinic/apyrimidinic Endonuclease 1 (APE1); settings: recombinant APE1, TAMRA/BHQ-2 abasic DNA cleavage fluorescence; activity change, negative = inhibition: at 65.8 µM (top of the series); further: nearly all actives have a fitted effect of over 55% in size
Outline: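 Readout is kinetic fluorescence (ex 525, em 598 nm) from cleavage of 50 nM TAMRA/BHQ-2 THF abasic duplex by 0.75 nM APE1, compound added 15 min beforehand at RT.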
Potency means the concentration at half of the fitted maximal effect.

Chain of DNA repair nuclease/redox regulator APEX1 (Homo sapiens) (P27695 whole entry, looked up): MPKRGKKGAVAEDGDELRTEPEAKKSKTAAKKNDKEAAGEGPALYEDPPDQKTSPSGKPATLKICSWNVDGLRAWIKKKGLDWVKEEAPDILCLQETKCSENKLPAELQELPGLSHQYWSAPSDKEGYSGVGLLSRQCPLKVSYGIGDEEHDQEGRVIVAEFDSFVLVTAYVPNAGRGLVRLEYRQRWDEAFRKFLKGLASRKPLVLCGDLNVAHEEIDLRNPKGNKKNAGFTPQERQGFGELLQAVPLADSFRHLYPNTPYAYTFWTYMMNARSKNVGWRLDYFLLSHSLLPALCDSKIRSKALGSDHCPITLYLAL

SMILES | Potency | activity change, negative = inhibition
CC1CCCN(C(=O)c2cc(-c3ccco3)nc3ccccc23)C1 (centres undefined) | inactive | –
COc1ccccc1NC(=O)CSc1nc2sc3c(c2c(=O)n1-c1ccccc1)CCN(C)C3 | inactive | –
COC(=O)C/C=C/[C@@H](C)[C@H](NC(=O)OCC(Cl)(Cl)Cl)c1ccccc1 | inactive | –
N#Cc1c(-c2cccs2)nc(SCC(=O)c2ccc(Br)cc2)[nH]c1=O | 39.8 µM (active) | –
COc1cccc([C@@H]2Oc3ccc(Br)cc3C(=O)[C@H]2OC(=O)NCCc2ccc(OC)c(OC)c2)c1 | inactive | –
CCOc1ccc(OCC)c(NC(=O)CCS(=O)(=O)c2ccc(C)cc2)c1 | inactive | –
C=CC1=C2C=C(C3CC3)N(CC(C)C)C=C2C(=O)C(C)(OC(=O)c2ccco2)C1=O (centres undefined) | – | -5.75% [at 12.4 µM] (inactive)
C[C@H]1CCC[C@@]2(C)CCCC[C@]12O | inactive | –
O=C(c1cccc(F)c1)N1CCC2(CCCN(Cc3ccncc3)C2)CC1 | inactive | –
O=C1N[C@@H](c2ccccc2)COC(=O)[C@H](Cc2ccc(F)cc2)C/C=C\C[C@@H]1CC(=O)N(CCO)Cc1ccccc1 | inactive | –
NC(=O)CCN1CCN(S(=O)(=O)/C=C/c2ccccc2)CC1 | inactive | –
CC(C)(C)OC(=O)C[C@@H]1C/C=C\C[C@H](CC(=O)N[C@@H](CO)Cc2ccccc2)C(=O)N[C@H](Cc2ccccc2)COC1=O | inactive | –
N#Cc1cccc(-c2ccc3ncnc(NCc4cccs4)c3c2)c1 | inactive | –
CCC[C@@H]1C[C@@]1(CCC)C(NS(=O)(=O)c1cccc2cccnc12)c1ccc(Cl)cc1 (some centres undefined) | inactive | –
Cc1ccc(Cc2cnc(N)s2)o1 | 28.2 µM (active) | –
Oc1cc(O)c2c(c1)OC(c1ccc(O)c(O)c1)C(O)C2 (centres undefined) | inactive and 3.16 µM (active) | –
COc1ccc(OC)c(NC(=O)N[C@H](Cc2ccccc2)C(=O)NN)c1 | inactive | –
CCCCc1nn(-c2ccccc2C(F)(F)F)c(=O)n1Cc1ccc(-c2ccccc2S(=O)(=O)NC(=O)c2sccc2C)cc1 | inactive | –
C#CCOCCOCCOCCNc1nc(N2CCN(C(=O)[C@H](CCCCN)n3cc([C@@H](N)C(C)CC)nn3)CC2)nc(N2CCN(C(=O)[C@H](Cc3ccc(O)cc3)n3cc([C@@H](N)C(C)CC)nn3)CC2)n1 (some centres undefined) | inactive | –
O=C(CN1CCN(S(=O)(=O)/C=C/c2ccccc2)CC1)NC(=O)NCc1ccco1 | 22.4 µM (active) | –
C=C(C(C)=O)C(O)c1ccc([N+](=O)[O-])cc1 (centres undefined) | inactive | –
O=c1c(-c2ccc(F)cc2)nc2cnc(N3CCNCC3)nc2n1Cc1cccs1 | inactive | –
Cc1ccc(C(=O)O)cc1-c1ccc(/C=C2\SC(=O)N(CC(=O)Nc3ccc4c(c3)OCO4)C2=O)o1 | 7.52 µM (active) | –
Cc1ccc(CNc2ccc(N3CCN(C(=O)OC(C)(C)C)CC3)cc2)cc1 | inactive | –
CC(N)(C(=O)O)c1ccc(-c2nn[nH]n2)cc1 (centres undefined) | inactive | –

SMILES | Potency | activity change, negative = inhibition
Cc1ccccc1OCCC(=O)OCC(=O)NC(C)c1ccccc1 (centres undefined) | inactive | –
CCOC(=O)C1=NO[C@@]2(C=C(Br)C(=O)[C@H]3O[C@H]32)C1 | 7.94 µM (active) | –
CC(C)(C)OC(=O)C1=C(CO)CS[C@@H]2[C@H](NC(=O)Cc3ccccc3)C(=O)N12 | inactive | –
Cc1cc(C(=O)OCC(=O)N2c3ccccc3NC(=O)C2(C)C)c(C)n1-c1ccccc1 | inactive | –
O=C(CN1C(=O)c2cccc3cccc(c23)C1=O)N1CCCCC1 | inactive | –
Cc1cc(C)c2c(=O)[nH]c(SCC(=O)Nc3ccc(Br)cc3)nc2n1 | inactive | –
COc1ccc2c3c1OC1CC(O)C=C[C@@]31CCN(C)C2 (some centres undefined) | inactive | –
Cc1cc(C)cc(OCC(=O)NC(C)c2ccccc2)c1 (centres undefined) | – | -52.8% (active)
Cc1ccc(Br)cc1 | inactive | –
C=CCOC(=O)NC(c1ccc(F)c(F)c1)C(C(=O)COC)C(=O)OC (centres undefined) | inactive | –
O=C(Nc1ccccc1)/C(=C\c1ccco1)NC(=O)c1ccco1 | inactive | –
C[C@@H]1O[C@@H](O[C@@H]2[C@@H](O)[C@H](OCCc3ccc(O)c(O)c3)O[C@H](CO[C@@H]3O[C@H](CO)[C@@H](O)[C@H](O)[C@H]3O)[C@H]2OC(=O)/C=C/c2ccc(O)c(O)c2)[C@H](O)[C@H](O)[C@H]1O | inactive | –
CCOC(=O)c1ccc[n+](CC(=O)Nc2ccccc2OC(F)F)c1 | inactive | –
C=C/C1=C/Cc2ccccc2[C@H](C[N+](=O)[O-])C(C(=O)OC)(C(=O)OC)C1 | inactive | –
OCCC(O)CO (centres undefined) | inactive | –
Cc1csc(-c2coc3cc(O[C@@H]4O[C@H](CO)[C@@H](O)[C@@H](O)[C@H]4O)ccc3c2=O)n1 | inactive | –
COc1ccccc1N1CCN(CC(=O)NC(=O)NCc2ccco2)CC1 | inactive | –
CC(=O)OCC(=O)C1CCC2C3CCC4=CC(=O)CC[C@@]4(C)C3CC[C@]12C (some centres undefined) | inactive | –
Cc1nnc(SCC2=C(C(=O)O)N3C(=O)C(NC(=O)Cn4nc(C)c(Cl)c4C)C3SC2)s1 (centres undefined) | inactive | –
COc1ccc(-c2oc3cc(OC)ccc3c2C(=O)c2ccc(C#N)cc2)cc1 | inactive | –
C[N+](C)(CCCCCC[N+](C)(C)CCCN1C(=O)c2cccc3cccc(c23)C1=O)CCCN1C(=O)c2cccc3cccc(c23)C1=O | 10 µM (active) and 4.74 µM (active) | –
Oc1ccc(O)c2c(O)cccc12 | 1.78 µM (active) | –
CC1(OC(=O)c2ccc(Cl)nc2)C(=O)Cc2cc(-c3ccsc3)ncc2C1=O (centres undefined) | – | -0.549% [at 12.4 µM] (inactive)
O=C(c1cc(-c2ccco2)nc2ccccc12)N(Cc1nnc(-c2ccc(Cl)cc2)o1)C1CC1 | inactive | –
